From PubChem BioAssay AID1159580 (chemical genetic matrix, 2015)
“And” between values parts separate entries of the source, which are not always exact repeats. Identical values can stand only once. The whole screen tested about 5,500 compounds, of which about 2,000 (36%) were called active. About 18% were inconclusive and are not listed. No stated cut-off is given here; in the data, active means normalized growth mostly below about 0.91 (no sharp cut-off); inconclusive means no clear call, values can overlap the other calls; inactive means mostly above about 0.92. The list shows a part of the results.

Experiment: chemical genetic growth profiling, strain panel (AID 1159580);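 further: tested at 20 µM; growth read once vehicle control cultures reached saturation at 30 °C; 1 = growth at the plate median or of vehicle wells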
Settings: S. cerevisiae deletion strains, growth OD

Measured: normalized growth

Cc1cc(O)c(C=O)c2c1C(=O)Oc1c(COC(=O)/C=C/C(=O)O)c(O)c(C(=O)O)c(C)c1O2
inactive: locus YAL021C, strain ccr4, stronger effect = lower value 0.915 | locus YAL030W, strain snc1, stronger effect = lower value 0.96 | locus YBL061C, strain skt5, stronger effect = lower value 0.96 | locus YBR009C, strain hhf1, stronger effect = lower value 0.937 | locus YBR021W, strain FUR4, stronger effect = lower value 1.06 | locus YBR023C, strain chs3, stronger effect = lower value 0.967 | locus YBR171W, strain sec66, stronger effect = lower value 0.983 | locus YBR229C, strain ROT2, stronger effect = lower value 0.988 | locus YBR279W, strain paf1, stronger effect = lower value 0.933 | locus YCL011C, strain gbp2, stronger effect = lower value 0.974 | locus YCL016C, strain dcc1, stronger effect = lower value 0.992 | locus YCL029C, strain bik1, stronger effect = lower value 0.98 | locus YCL069W, strain vba3, stronger effect = lower value 0.973 | locus YCR088W, strain abp1, stronger effect = lower value 1.02 | locus YDL005C, strain med2, stronger effect = lower value 1.02 | locus YDL035C, strain GPR1, stronger effect = lower value 0.929 | locus YDL040C, strain nat1, stronger effect = lower value 1 | locus YDL074C, strain BRE1, stronger effect = lower value 0.936 | locus YDL101C, strain DUN1, stronger effect = lower value 0.959 | locus YDL185W, strain tfp1, stronger effect = lower value 0.919 | locus YDL192W, strain arf1, stronger effect = lower value 0.95 | locus YDR001C, strain nth1, stronger effect = lower value 0.998 | locus YDR101C, strain arx1, stronger effect = lower value 0.977 | locus YDR137W, strain rgp1, stronger effect = lower value 1.04 | locus YDR150W, strain NUM1, stronger effect = lower value 0.951 | locus YDR159W, strain sac3, stronger effect = lower value 0.981 | locus YDR195W, strain ref2 1.1 | locus YDR297W, strain sur2, stronger effect = lower value 0.957 | locus YDR318W, strain mcm21, stronger effect = lower value 0.991 | locus YDR335W, strain msn5, stronger effect = lower value 0.943 | locus YDR388W, stronger effect = lower value 0.992 | locus YDR392W, strain spt3, stronger effect = lower value 0.813 | locus YDR502C, strain sam2, stronger effect = lower value 0.96 | locus YEL003W, strain gim4, stronger effect = lower value 0.977 | locus YEL037C, strain rad23, stronger effect = lower value 0.939 | locus YEL061C, strain CIN8 (second series), stronger effect = lower value 0.993 | locus YEL061C, strain CIN8, stronger effect = lower value 0.97 | locus YER016W, strain bim1, stronger effect = lower value 1.03 | locus YER110C, stronger effect = lower value 0.981 | locus YER155C, strain BEM2 (second series), stronger effect = lower value 1.01 | locus YER155C, strain BEM2, stronger effect = lower value 1 | locus YER167W, strain BCK2, stronger effect = lower value 1.01 | locus YGL078C, strain dbp3, stronger effect = lower value 0.969 | locus YGL086W, strain mad1, stronger effect = lower value 0.971 | locus YGL167C, strain pmr1, stronger effect = lower value 0.993 | locus YGL227W, strain vid30, stronger effect = lower value 1.02 | locus YGL240W, strain doc1, stronger effect = lower value 1.06 | locus YGL248W, strain PDE1, stronger effect = lower value 0.947 | locus YGR135W, strain pre9, stronger effect = lower value 0.958 | locus YGR252W, strain gcn5, stronger effect = lower value 1.12 | locus YHR013C, strain ard1, stronger effect = lower value 0.877 | locus YHR030C, strain SLT2, stronger effect = lower value 0.973 and 0.971 | locus YHR079C, strain IRE1 (second series), stronger effect = lower value 0.994 | locus YHR079C, strain IRE1, stronger effect = lower value 0.985 | locus YHR094C, strain hxt1, stronger effect = lower value 0.994 | locus YHR129C, strain ARP1, stronger effect = lower value 0.937 | locus YHR200W, strain rpn10, stronger effect = lower value 0.976 | locus YIL066C, strain RNR3, stronger effect = lower value 0.896 | locus YIL073C, strain SPO22, stronger effect = lower value 0.898 | locus YIL125W, strain kgd1, stronger effect = lower value 0.969 | locus YIR030C, strain dcg1, stronger effect = lower value 0.993 | locus YJL092W, strain hpr5, stronger effect = lower value 0.952 | locus YJL095W, strain BCK1 (second series), stronger effect = lower value 0.961 | locus YJL095W, strain BCK1, stronger effect = lower value 0.904 and 0.959 | locus YJL115W, strain asf1, stronger effect = lower value 1 | locus YJL129C, strain trk1, stronger effect = lower value 1.08 | locus YJL134W, strain LCB3, stronger effect = lower value 0.978 | locus YJL154C, strain vps35, stronger effect = lower value 0.992 | locus YJL164C, strain tpk1, stronger effect = lower value 0.935 | locus YJL166W, strain qcr8, stronger effect = lower value 0.947 | locus YJL168C, strain set2, stronger effect = lower value 0.974 | locus YJL187C, strain SWE1 (second series), stronger effect = lower value 0.879
active: locus YAL026C, strain drs2, stronger effect = lower value 0.841 | locus YBR231C, strain swc5, stronger effect = lower value 0.885 | locus YCL061C, strain MRC1, stronger effect = lower value 0.912 | locus YDR069C, strain doa4, stronger effect = lower value 0.883 | locus YDR162C, strain NBP2, stronger effect = lower value 0.808 | locus YDR334W, strain swr1, stronger effect = lower value 0.891 | locus YER015W, strain faa2, stronger effect = lower value 0.874 | locus YER111C, strain swi4, stronger effect = lower value 0.906 | locus YFR010W, strain ubp6, stronger effect = lower value 0.873 | locus YGL173C, strain kem1, stronger effect = lower value 0.856 | locus YGL253W, strain hxk2, stronger effect = lower value 0.787 | locus YGR229C, strain SMI1, stronger effect = lower value 0.734 | locus YHR027C, strain rpn1, stronger effect = lower value 0.761 | locus YHR142W, strain chs7, stronger effect = lower value 0.852
